# From PubChem BioAssay
# Spn PMK inh: blocks S. pneumoniae phosphomevalonate kinase; purified PMK, PK/LDH-coupled NADH absorbance 340 nm; hit rate 0.49% among 65,000; inhibition, % at 10 µM;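 active = top-ranked compounds by inhibition in the single 10 µM screen, taking a fixed number of the strongest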;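 also: 0% = full reaction with DMSO carrier and 100% = background rate without enzyme reaction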
# MK inhibit: S. pneumoniae mevalonate kinase inhibition; AID 555; hit rate 0.48% among 65,000; inhibition, % at 10 µM; purified MK, PK/LDH-coupled NADH absorbance 340 nm;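 active = ranked among the strongest by inhibition in the single 10 µM screen, a fixed top-ranked set picked for dose follow-up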
# DPM-DC inhibit: inhibitors of Streptococcus pneumoniae diphosphomevalonate decarboxylase. purified DPM-DC, PK/LDH coupled NADH fluorescence. calls only at 10 µM. hit rate 0.49% among 65,000. AID 556;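 active = the 320 compounds with the highest percent inhibition in the single-dose primary screen, excluding strongly autofluorescent ones, cut at about 32% in these data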;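 also: kinetic rate of NADH fluorescence loss reporting ADP formed by the decarboxylase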
# Fluor 339 460: intrinsic fluorescence of library compounds, ex339/em460 – biochemical, MLSMR library, data from DPM-DC assay, artefact control, profiling panel; hit rate 5.5% among 65,000; fluorescence fold increase at 10 µM; compound autofluorescence, ex339/em460 nm, NADH buffer; active compounds read high; 1 = no-compound wells, NADH background;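 active = at 10 µM, mean starting fluorescence two-fold or more over control wells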;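 also: signal is the first read of a kinetic run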
# NADH enzymes: inhibition of NAD/NADH coupling enzymes, library profiling; coupled PK/LDH NADH assays, four targets; IC50, µM (series often up to 10 µM), for the others: at the highest dose inhibition; hit rate 0.02% among 65,000; AID 774;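 active = single-dose screening hits from any of four coupled enzyme assays that gave an IC50 when retested across doses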;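 also: the DPM-DC format reads NADH fluorescence rather than 340 nm absorbance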
# A340 absorber: compounds absorbing at 340 nm. 65,000 tested, under 10 active. compound absorbance at 340 nm, fold over control. fold change at 10 µM;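 active = at 10 µM dose, initial 340 nm absorbance at least 2 fold that of control wells; inactive = change under 2 fold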;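 also: initial absorbance extrapolated from kinetic A340 decline of NADH oxidation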
# Starred values were filed as active, the others as inactive; i = inactive; · = no result shown; + = active, no number. Rows were chosen to be rich in hits. Some 6.8% of all compounds tested hit in one or more screens of this group.
SMILES,Spn PMK inh,MK inhibit,DPM-DC inhibit,Fluor 339 460,NADH enzymes,A340 absorber
CCN1CCCC1CNC(=O)c1cc2c(-c3ccc(Cl)cc3)nn(C)c2s1 (stereo not drawn),3.0,6.0,·,2.13*,5.0%,1.1
O=C(O)C(Cc1c[nH]c2ccccc12)NS(=O)(=O)c1cccc2nsnc12 (stereo not drawn),8.0,10.0,i,1.08,6.0%,1.02
Cc1ccc(C2C=C(c3ccccc3OC(F)F)Nc3ncnn32)cc1 (stereo not drawn),14.0,13.0,i,2.06*,12.0%,1.02
COC(=O)c1ccc(OC(=O)c2ccco2)cc1,1.0,7.0,i,1.16,3.0%,1.02
CCOc1ccc(NC(=O)c2cccc3c2C(=O)N(Cc2cccnc2)C3)cc1,4.0,12.0,i,1.05,5.0%,1.01
COc1ccc(-c2c(C)oc3c(CN4CCN(CCO)CC4)c(O)ccc3c2=O)cc1OC,0.0,0.0,·,3.85*,0.0%,1.15
COC(=O)c1c(NC(=O)c2cccs2)sc2c1CCC(C)C2 (stereo not drawn),6.0,3.0,i,3.15*,5.0%,1.06
Cc1cccn2cc(-c3ccc(S(=O)(=O)N4CCOCC4)cc3)nc12,0.0,4.0,·,2.17*,2.0%,1.12
CCCc1cc(=O)oc2cc(C)cc(OCc3nn[nH]n3)c12,13.0,7.0,·,3.83*,10.0%,1.05
COCCn1c(C)cc(C(=O)CSc2nnc3scc(-c4ccc(Cl)cc4)n23)c1C,11.0,6.0,i,1.1,6.0%,1.06
Cc1nc2sccn2c1-c1nc(C2CC2)c(C(=O)c2ccc3c(c2)NC(=O)CO3)s1,13.0,0.0,i,1.31,4.0%,1.01
O=C(O)c1ccc(CS(=O)(=O)c2cccc(C(F)(F)F)c2)o1,17.0,0.0,i,1.02,6.0%,0.98
CC1=C(C(=O)N2CCCCC2)C(c2cccs2)C2=C(CCCC2=O)N1 (stereo not drawn),9.0,0.0,·,2.06*,3.0%,1.08
CCOc1cc2[nH]c(=O)n(CC3CCC(C(=O)NC4CCCCC4)CC3)c(=O)c2cc1OCC (stereo not drawn),6.0,9.0,i,1.27,5.0%,1.05
CCOC(=O)C1CCCN(C(=O)c2cc3c(=O)n4cccc(C)c4nc3n2C)C1 (stereo not drawn),12.0,3.0,·,3.35*,2.0%,1.02
O=C(Nc1ccc2oc(-c3cccnc3)nc2c1)c1cc2ccccc2o1,0.0,4.0,·,2.07*,2.0%,1.08
O=C(NC12CC3CC(CC(C3)C1)C2)c1cncc(O)c1,0.0,11.0,i,1.37,4.0%,1.01
CC(C)OC(=O)CSc1nc(N)c(C#N)c(-c2cccs2)c1C#N,0.0,0.0,i,1.19,0.0%,1.11
CCN(C(=O)COc1cc(=O)n(C)c2ccccc12)c1cccc(Cl)c1,8.0,7.0,i,1.06,5.0%,1
N=c1oc2c3c4c(cc2cc1C(=O)Nc1ccccc1)CCCN4CCC3,0.0,2.0,i,1.55,1.0%,1.05
CCOC(=O)C1CCN(Cc2ccc(F)c(Br)c2)CC1,9.0,51.0*,i,0.98,6.0%,1
CCN(CC)C(=O)C(C)OC(=O)c1ccc(O)cc1 (stereo not drawn),1.0,5.0,i,0.89,4.0%,0.97
CCn1c(COc2ccccc2C)nnc1SCC(=O)CC(=O)Nc1ccccc1OC,0.0,6.0,i,1.07,2.0%,1
CCOc1ccc(C(=O)N2CCN(Cc3ccccc3)CC2)cc1,0.0,13.0,i,1.1,4.0%,1.03
CN1CCN(S(=O)(=O)c2ccc3c4c(cccc24)C(=O)N3)CC1,9.0,2.0,·,2.13*,6.0%,1.06
SMILES,Spn PMK inh,MK inhibit,DPM-DC inhibit,Fluor 339 460,NADH enzymes,A340 absorber
Cc1cc(C)c2cc(CN(CC3CCCO3)S(=O)(=O)c3ccc4c(c3)OCCO4)c(=O)[nH]c2c1 (stereo not drawn),13.0,12.0,i,1.54,8.0%,1.02
Cc1ccc(Cn2cccc(NC(=O)c3ccco3)c2=O)cc1,20.0,3.0,i,1.09,8.0%,1.03
NC(=O)c1ccccc1NS(=O)(=O)Cc1ccccc1,10.0,3.0,·,2.15*,7.0%,1.05
COCCCn1c(-c2ccc(OC)cc2)nc2nc3ccccc3nc21,3.0,0.0,·,3.99*,2.0%,1.05
c1cncc(-c2nnc(-c3cccs3)o2)c1,8.0,11.0,i,2.26*,6.0%,1.02
O=C(Nc1ccc(F)cc1)N(Cc1ccco1)Cc1cc2cc3c(cc2[nH]c1=O)OCO3,21.0,6.0,·,2.69*,16.0%,1
COC(=O)c1cc2c(ccn2-c2ccc(F)cc2)n1CC(=O)N1CCN(C(=O)c2ccco2)CC1,0.0,9.0,·,3.51*,5.0%,1.05
CCOC(=O)C(NS(=O)(=O)c1ccc(Br)cc1)C(C)C (stereo not drawn),20.0,12.0,i,1.07,11.0%,1
COC(=O)c1cc(Br)c(=O)n(Cc2cccnc2)c1,4.0,9.0,i,1.02,3.0%,0.99
CCOc1cc2[nH]c(=O)n(CCCN3CCCC3=O)c(=O)c2cc1OCC,10.0,3.0,i,2.28*,8.0%,1.02
Cc1onc(-c2ccccc2)c1C(=O)NC(C)C1CCCO1 (stereo not drawn),4.0,11.0,i,1.13,7.0%,1.01
CCOC(=O)N1CCN(C(=O)CCCn2nc(C)c3sc4ccccc4c3c2=O)CC1,11.0,0.0,i,1.26,4.0%,1.07
CCOc1cc(S(=O)(=O)N2CCC(Cc3ccccc3)CC2)c(OCC)cc1-n1cnnn1,2.0,0.0,i,1.44,2.0%,1.01
O=c1[nH]c(-c2ccncc2)nc2ccccc12,18.0,21.0,+,1.17,24.0%,1.06
Nc1cc(N)cc(-c2nc3ccccc3[nH]2)c1,10.0,7.0,+,2.16*,17.0%,1.04
O=C(COc1ccc(Cl)cc1)NCc1nnc(SCC(=O)N2CCCc3ccccc32)o1,19.0,0.0,i,1.01,7.0%,1.01
CCN1CCCC1CNC(=O)c1nn(-c2ccc(C)cc2)c(=O)c2c1c1ccccc1n2C (stereo not drawn),7.0,2.0,i,2.67*,8.0%,1.02
CCc1nc(N2CCOCC2)c(C#N)c2c1CCCC2,2.0,0.0,i,2.02*,1.0%,1.04
Cn1c(=O)[nH]c(=O)c2c1nc(NC1CCCCC1)n2Cc1ccccc1,17.0,37.0,+,2.53*,31.0%,0.98
Clc1ccc(-c2nc3nc4ccccc4nc3n2Cc2ccco2)cc1,0.0,1.0,i,1.87,0.0%,1.13
Cc1ccc(Cn2ccc(NC(=O)c3cc(CC(C)C)on3)n2)cc1,0.0,4.0,i,1.29,7.0%,1.06
